From PubChem BioAssay AID1508602 (The Scripps Research Institute Molecular Screening Center, 2020)
Among all 650,000 compounds or so, about 6,800 (1%) were called active. Shown is part of a subset that was picked to be rich in actives. Values without a mark were called inactive. No stated cut-off is given here; in the data, active means activation above about 4.9%; inactive means the rest.

target: G-protein coupled receptor 151 (Homo sapiens) (UniProt Q8TDV0); assay: activators of human GPR151, primary screen, cell-based, PathHunter beta-arrestin, luminescence (AID 1508602); conditions: PathHunter beta-arrestin GPR151 cells, at 11.2 µM, hits give high values;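 further: 0% = median of compound wells and 100% = cells with positive control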
Sequence (Q8TDV0 whole entry, looked up): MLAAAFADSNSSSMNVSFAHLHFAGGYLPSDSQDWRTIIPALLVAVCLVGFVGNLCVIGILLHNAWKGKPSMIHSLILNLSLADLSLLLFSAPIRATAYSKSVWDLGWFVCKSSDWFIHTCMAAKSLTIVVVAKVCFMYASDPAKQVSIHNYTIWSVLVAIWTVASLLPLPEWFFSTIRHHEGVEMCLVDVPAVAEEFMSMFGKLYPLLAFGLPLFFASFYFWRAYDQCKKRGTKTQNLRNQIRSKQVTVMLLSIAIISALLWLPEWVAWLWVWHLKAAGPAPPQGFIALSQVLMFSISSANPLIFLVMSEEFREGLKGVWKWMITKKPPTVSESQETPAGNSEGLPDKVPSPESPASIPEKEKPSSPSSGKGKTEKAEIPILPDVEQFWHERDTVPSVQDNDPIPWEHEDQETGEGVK

Question: Which activation does the source give for `Cc1cc(C)c(/C=N/NC(=O)c2nnn(-c3nonc3N)c2CN(C)C)c(C)c1` here?
Answer: -0.818%

Question: `CC(=O)N(CC(O)CO)c1c(I)c(C(=O)NCC(O)CO)c(I)c(C(=O)NCC(O)CO)c1I` (stereo not given) was tested. Which activation did it give?
Answer: 0.874%

Question: How did the activation turn out when `CCN(CC)c1nc(Nc2ccccc2)nc(Nc2ccc(NC(C)=O)cc2)n1` was run?
Answer: -0.926%

Question: Which activation does the source give for `C/C=C/C=C/C(=O)N1C(=O)C(=O)c2ccccc21` here?
Answer: -4.81%

Question: `CCOC(=O)c1cnc2c(C)cc(Cl)cc2c1Nc1cccc([N+](=O)[O-])c1` was tested. Which activation did it give?
Answer: -1.43%

Question: For `CCCOC(=O)C1=C(C)NC(=O)NC1c1ccccc1` (stereo not given), which activation is on record?
Answer: -1.76%

Question: For `Nc1[nH]c(=O)[nH]c(=O)c1N=Nc1cccc(Br)c1`, which activation is on record?
Answer: -1.15%

Question: `COc1ccc(N2C(=O)CSC2c2ccccc2F)cc1Cl` (stereo not given) was tested. Which activation did it give?
Answer: -0.327%

Question: For `CC(=O)Nc1nc(C)c(-c2csc(Nc3ccc(C)cc3)n2)s1`, which activation is on record?
Answer: 0.136%

Question: Which activation does the source give for `CC1=C(C(N)=O)C(c2ccc(F)cc2)n2nc(CCCO)nc2N1` (stereo not given) here?
Answer: 0.25%

Question: For `COc1ccc(-c2nnc(SCC(=O)NC(N)=O)o2)cc1`, which activation is on record?
Answer: 0.906%

Question: How did the activation turn out when `COc1ccc(OC)c(NC(=O)Cn2c(=O)n(Cc3ccccc3)c(=O)c3ccccc32)c1` was run?
Answer: -0.558%

Question: With `COc1ccc([N+](=O)[O-])cc1NC(=O)C1CC(Cl)=CCC1C(=O)O` (stereo not given) as the molecule, how does the activation read?
Answer: 6.77% (active)

Question: How did the activation turn out when `CCCCc1ccc(NC(=O)COC(=O)c2ccc([N+](=O)[O-])o2)cc1` was run?
Answer: -2.13%

Question: How did the activation turn out when `CCOC(=O)C1=CN(Cc2ccc(Cl)cc2)C=C(C(=O)OCC)C1c1cc(Br)c(O)c(OC)c1` was run?
Answer: 3.19%

Question: With `N#Cc1ccccc1OCC(=O)OCC(=O)Nc1ncc(Cl)cc1Cl` as the molecule, how does the activation read?
Answer: 0.379%

Question: `CCOCCCNC(=O)NC1CCN(c2nc3ccccc3s2)CC1` was tested. Which activation did it give?
Answer: 5.41% (active)

Question: With `CCCC(=O)NC(=S)Nc1ccc([N+](=O)[O-])cc1OC` as the molecule, how does the activation read?
Answer: 0.167%

Question: Which activation does the source give for `O=C(c1ccc(N2CCC(NCc3cccc(F)c3F)CC2)cc1)N1CCCC(CO)C1` (stereo not given) here?
Answer: 0.257%

Question: With `Cc1nc(NC(=O)CSc2nnc3c(C)cc4cc5c(cc4n23)OCCO5)sc1C` as the molecule, how does the activation read?
Answer: 0.827%

Question: For `CCCC1=C(C(=O)OCC)C(c2ccc(O)c(OC)c2)C(C#N)=C(N)O1` (stereo not given), which activation is on record?
Answer: 2.22%

Question: For `COc1ccc(NC(=O)CCC(=O)N/N=C/c2ccccc2Cl)cc1`, which activation is on record?
Answer: 0.396%

Question: For `Cc1ccccc1C(=O)NCc1nc(-c2ccc(Cl)cc2)no1`, which activation is on record?
Answer: 6.7% (active)

Question: For `CC1CCCC(NCc2c(C(=O)O)n(Cc3ccc(Cl)cc3)c3ccccc23)C1C` (stereo not given), which activation is on record?
Answer: 7.5% (active)

Question: For `CCOc1ccc(NC(=O)CN2CCN(CC(N)=O)CC2)cc1`, which activation is on record?
Answer: 0.536%
